Test results published in PubChem BioAssay (NCI).
The panel holds about 83,000 compounds, 20% with a hit somewhere; the sample as a whole holds those more often.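 Values shown are percent growth following 48 h exposure of cells in 96-well plates to a single concentration of compound; below 10 was considered active.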 Active and inactive are the calls of the source.

How the values were obtained:
Assay in all cases: NCI-60 one-dose screen, 48 h (100 = growth as untreated, 0 = no growth, -100 = all killed)
Conditions in all cases: 10 µM unless noted
DU-145 prostate = system: DU-145 prostate
MALME-3M melanoma = system: MALME-3M melanoma
MDA-MB-231 breast = system: MDA-MB-231 breast
RXF 393 renal = system: RXF 393 renal
SF-268 CNS = system: SF-268 CNS
SF-295 CNS = system: SF-295 CNS
SF-539 CNS = system: SF-539 CNS
UACC-257 melanoma = system: UACC-257 melanoma
M14 melanoma = system: M14 melanoma
HCT-15 colon = system: HCT-15 colon
HT29 colon = system: HT29 colon
SNB-19 CNS = system: SNB-19 CNS
U251 CNS = system: U251 CNS
PC-3 prostate = system: PC-3 prostate
SK-MEL-5 melanoma = system: SK-MEL-5 melanoma
UACC-62 melanoma = system: UACC-62 melanoma
LOX IMVI melanoma = system: LOX IMVI melanoma
SNB-75 CNS = system: SNB-75 CNS
SK-MEL-28 melanoma = system: SK-MEL-28 melanoma

| Structure (SMILES) | growth (DU-145 prostate) | growth (MALME-3M melanoma) | growth (MDA-MB-231 breast) | growth (RXF 393 renal) | growth (SF-268 CNS) | growth (SF-295 CNS) | growth (SF-539 CNS) | growth (UACC-257 melanoma) | growth (M14 melanoma) | growth (HCT-15 colon) | growth (HT29 colon) | growth (SNB-19 CNS) | growth (U251 CNS) | growth (PC-3 prostate) | growth (SK-MEL-5 melanoma) | growth (UACC-62 melanoma) | growth (LOX IMVI melanoma) | growth (SNB-75 CNS) | growth (SK-MEL-28 melanoma) |
| --- | --- | --- | --- | --- | --- | --- | --- | --- | --- | --- | --- | --- | --- | --- | --- | --- | --- | --- | --- |
| S=c1[nH]nc(Cn2c3ccccc3c3ccncc32)o1 | 108% (inactive) | 100% (inactive) | 100% (inactive) | 112% (inactive) | 103% (inactive) | 108% (inactive) | 101% (inactive) | 89.7% (inactive) | 101% (inactive) | 110% (inactive) | 94.6% (inactive) | 98.6% (inactive) | 94.8% (inactive) | 99.4% (inactive) | 102% (inactive) | 93.3% (inactive) | 97.8% (inactive) |  |  |
| O=C(Nc1ccccc1Cl)c1c[nH]c(=O)c(-c2ccc(N3CCCOC4(CC4)C3)cc2)c1 | 77.6% (inactive) | 70% (inactive) | 77.7% (inactive) | 81.2% (inactive) | 69.8% (inactive) | 55.3% (inactive) | 76% (inactive) | 38% (inactive) | 74.9% (inactive) | 78.8% (inactive) | 70.5% (inactive) | 72.4% (inactive) | 75.9% (inactive) | 57.5% (inactive) | 8.08% (active) | 63.5% (inactive) | 46.7% (inactive) | 73% (inactive) | 78.4% (inactive) |
| Nc1nc(Nc2ccc(OCc3cccc(F)c3)cc2)c2c(n1)[nH]c1ccc(O)cc12 | 10.4% (inactive) | -69.5% (active) | -67.9% (active) | -76% (active) | -14.7% (active) | -69.2% (active) | -84% (active) | -31.2% (active) | -83% (active) | -8.62% (active) | -84.2% (active) | 12.3% (inactive) | -91% (active) | 4.64% (active) | -78.1% (active) | -75.1% (active) | -96% (active) | -63.5% (active) | -67.4% (active) |
| O=C(Nc1ccc(F)cc1)Nc1ccc(Br)c(C(F)(F)F)c1 | 22.3% (inactive) | -6.11% (active) | 7.99% (active) | 26.8% (inactive) | 22% (inactive) | 3% (active) | 19.9% (inactive) | 1.49% (active) | 15.3% (inactive) | 8.12% (active) |  | 19.8% (inactive) | 11.6% (inactive) |  | 4.53% (active) | 21.7% (inactive) | -16.7% (active) | 22.2% (inactive) | 20.8% (inactive) |
| O=c1c(-c2ccc3c(c2)OCO3)coc2c(CO)c(O)ccc12 | -20.8% (active) | -45.1% (active) | -33.6% (active) | -84% (active) | -43.3% (active) | 3.29% (active) | -9.82% (active) | 9.01% (active) | 45% (inactive) | 12.6% (inactive) | 86.1% (inactive) | 13.5% (inactive) | -92.6% (active) | -52.4% (active) | 5.73% (active) |  | -43.6% (active) | -5.16% (active) | 40.3% (inactive) |
| CN(C)c1ncc(C#Cc2c(F)cccc2F)c2ccccc12 | 97.4% (inactive) | 113% (inactive) | 80.2% (inactive) | 93.2% (inactive) | 87.2% (inactive) | 102% (inactive) | 94.5% (inactive) | 99% (inactive) | 86.3% (inactive) | 88.1% (inactive) | 70.6% (inactive) |  | 80% (inactive) | 75.7% (inactive) | 83.5% (inactive) | 71.4% (inactive) | 85.2% (inactive) | 108% (inactive) | 102% (inactive) |
| C=C1C(=O)O[C@H]2[C@H]1CC/C(COC(=O)c1ccc3ccccc3c1)=C\CC[C@@]1(C)O[C@@H]21 | -81.1% (active) | -75.8% (active) | -62.3% (active) | -91% (active) | -41% (active) | 43.1% (inactive) | -94.9% (active) | -24.6% (active) | -58.8% (active) | -45.4% (active) | -87.5% (active) | 11.6% (inactive) | -67.3% (active) |  | -74.6% (active) | -73% (active) | -89.7% (active) | 25.1% (inactive) | -61.2% (active) |
| C/C(=N/NC(=O)Cn1c2ccccc2c2ccncc21)c1cccs1 | 108% (inactive) | 100% (inactive) | 97.4% (inactive) | 98.7% (inactive) | 95.5% (inactive) | 109% (inactive) | 108% (inactive) | 89.9% (inactive) | 104% (inactive) | 99.8% (inactive) |  | 94.9% (inactive) | 97.5% (inactive) | 99.2% (inactive) | 99.4% (inactive) | 95.8% (inactive) | 104% (inactive) | 104% (inactive) |  |
| Nc1n[nH]c2cccc(C#Cc3cccc(NC(=O)c4cccc(C(F)(F)F)c4)c3)c12 | 48.5% (inactive) | -0.658% (active) | 9.5% (active) | -13.7% (active) | 32.7% (inactive) | 50.3% (inactive) | -19.9% (active) | 50.3% (inactive) | 10.4% (inactive) | 30.2% (inactive) | 13.3% (inactive) | 80.1% (inactive) | 49.4% (inactive) | 39.9% (inactive) | 43.9% (inactive) |  | 2.44% (active) | 30.5% (inactive) | 23.9% (inactive) |
| COc1ccc(-c2cc3ccc(N(C)C)cc3nc2N)c(F)c1 | 56.1% (inactive) | 25.3% (inactive) | 48.5% (inactive) | 32.4% (inactive) | 56.5% (inactive) | 25.4% (inactive) | 49.1% (inactive) | 23.3% (inactive) | -60.5% (active) | 31% (inactive) | 7.61% (active) | 49.8% (inactive) | 31.3% (inactive) | 28.2% (inactive) | -62.7% (active) | 48.2% (inactive) | 23.9% (inactive) |  | 38.4% (inactive) |
| O=C(Nc1ccc(F)cc1)Nc1ccc(Cl)c([N+](=O)[O-])c1 | 18.9% (inactive) | 27.4% (inactive) | 40% (inactive) | 51.1% (inactive) | 32.7% (inactive) | 8.17% (active) | 36.2% (inactive) | 34.9% (inactive) | 24% (inactive) | 11.1% (inactive) | 13.6% (inactive) | 21.5% (inactive) | 15.5% (inactive) | 6.25% (active) | 22% (inactive) | 15.9% (inactive) | 9.41% (active) | 46.7% (inactive) | 22.6% (inactive) |
| FC(F)(F)c1cn(CC2CNC2)c2ncnc(Cl)c12 | 108% (inactive) | 122% (inactive) | 100% (inactive) | 112% (inactive) | 99.2% (inactive) | 100% (inactive) | 109% (inactive) | 85.6% (inactive) | 109% (inactive) | 104% (inactive) |  | 99.9% (inactive) | 105% (inactive) | 110% (inactive) | 99.5% (inactive) | 102% (inactive) | 102% (inactive) | 109% (inactive) | 104% (inactive) |
| CCOc1ccccc1C(=O)N1CCN(c2cc(Cl)cc(Cl)c2)CC1 | 8.76% (active) | 45.3% (inactive) | 6.62% (active) | 40.9% (inactive) | 30% (inactive) | 17.9% (inactive) | -4.39% (active) | 51.1% (inactive) | -23.3% (active) | 11.2% (inactive) | -27.4% (active) | 24% (inactive) | 12.5% (inactive) | 10.6% (inactive) | -44.1% (active) | 19.5% (inactive) | 17.7% (inactive) |  | 54.7% (inactive) |
| O=C(c1ccccc1)[C@H]1[C@@H]2CCCN2[C@]2(C(=O)Nc3ccc(F)cc32)[C@]12C(=O)Nc1ccccc12 | 94% (inactive) | 125% (inactive) | 75.5% (inactive) | 81.9% (inactive) | 90.2% (inactive) | 97.6% (inactive) | 90.1% (inactive) | 83.3% (inactive) | 85.2% (inactive) | 86.9% (inactive) | 89.8% (inactive) | 90.8% (inactive) | 80.5% (inactive) | 65.7% (inactive) | 83.6% (inactive) |  | 91.3% (inactive) | 83.2% (inactive) | 92.8% (inactive) |
| Clc1ccc2c(NCCNc3nc(Cl)nc4ccccc34)ccnc2c1 | -3.33% (active) | -87.3% (active) | -87.8% (active) | -77.2% (active) | -58.1% (active) | -76.7% (active) | -84% (active) | 91.1% (inactive) | -89.1% (active) | -67.5% (active) | -91.5% (active) | -49.9% (active) | -92.1% (active) | -45.7% (active) | -99.2% (active) | -89.6% (active) | -89.4% (active) |  | -78.7% (active) |
| O=[N+]([O-])c1ccc(NS(=O)(=O)c2cc(Cl)ccc2Cl)c2ccccc12 | 73% (inactive) | 43.2% (inactive) | 71% (inactive) | 42.6% (inactive) | 47.9% (inactive) | 37.7% (inactive) | 44.9% (inactive) | 33.7% (inactive) | 45.4% (inactive) | 54.2% (inactive) | 59.4% (inactive) | 60.1% (inactive) | 67.1% (inactive) | 54.7% (inactive) | 14% (inactive) | 17.1% (inactive) | 56.4% (inactive) |  | 35.4% (inactive) |
| C=C1C(=O)O[C@H]2[C@H]1CC/C(CNC(=O)/C1=C/CC[C@@]3(C)O[C@H]3[C@H]3OC(=O)C(=C)[C@@H]3CC1)=C\CC[C@@]1(C)O[C@@H]21 | 105% (inactive) | 104% (inactive) | 102% (inactive) | 99.3% (inactive) | 98.5% (inactive) | 97.6% (inactive) | 95.6% (inactive) | 79.9% (inactive) | 95.2% (inactive) | 93.7% (inactive) |  | 97.6% (inactive) | 94.2% (inactive) | 99% (inactive) | 97.2% (inactive) | 85.1% (inactive) | 88.2% (inactive) | 86.3% (inactive) | 96.2% (inactive) |
| COc1cc(/C=C/C(=O)N2CCC=CC2=O)cc(OC)c1OC | 43.5% (inactive) | 10.5% (inactive) | 45.9% (inactive) | 9.03% (active) | 85.1% (inactive) | 94.1% (inactive) | 29.6% (inactive) | 66.4% (inactive) | 55.7% (inactive) | 1.7% (active) | 23.2% (inactive) | 72.9% (inactive) | 68.3% (inactive) | 79.7% (inactive) | 73.8% (inactive) |  | 10.2% (inactive) | 75.7% (inactive) | 56% (inactive) |
| Fc1cccc(F)c1C#Cc1ccc2cccnc2c1 | 96.5% (inactive) | 90.3% (inactive) | 78% (inactive) | 101% (inactive) | 88.6% (inactive) | 101% (inactive) | 102% (inactive) | 88.2% (inactive) | 95.7% (inactive) | 74.9% (inactive) | 69% (inactive) | 91.3% (inactive) | 80.6% (inactive) | 86.1% (inactive) | 71.9% (inactive) |  | 86.9% (inactive) | 97.8% (inactive) | 106% (inactive) |
| O=[N+]([O-])c1ccc(NS(=O)(=O)c2ccccc2)c2ccccc12 | 62.4% (inactive) | 18.8% (inactive) | 70.1% (inactive) | 41.6% (inactive) | 42.3% (inactive) | 43% (inactive) | 45.1% (inactive) | 16.3% (inactive) | 41% (inactive) | 46.8% (inactive) | 57.5% (inactive) | 48.4% (inactive) | 37.5% (inactive) | 53.2% (inactive) | 0.136% (active) | 22.7% (inactive) | 43.8% (inactive) | 42.5% (inactive) | 37.5% (inactive) |
